# Experimental data from PubChem BioAssay.
# The source made the active and inactive calls. Unless noted, the rule behind the calls is not given here.
# Legend:
# [1] = compound effects on lung adenocarcinoma cell viability – A549, calcein-AM fluorescence, 48 h, basal, profiling panel (AID 1162); details: higher = more signal; note: test concentration not given here
# [2] = compound effects on differentiated 3T3-L1 adipocyte viability – cell-based, 3T3-L1 adipocytes, calcein-AM fluorescence, 48 h, basal, profiling panel (AID 1163); details: 3T3-L1 adipocytes viability, higher = more signal; note: test concentration not given here
# [3] = compound effects on hepatocellular carcinoma cell viability – HepG2, calcein-AM fluorescence, 48 h, basal, profiling panel (AID 1164); details: higher = more signal; note: test concentration not given here
# [4] = compound effects on multiple myeloma cell viability – MM1S, calcein-AM fluorescence, 48 h, basal, profiling panel (AID 1165); details: higher = more signal;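 note: viability of MM1S multiple myeloma cells under basal unstimulated conditions; test concentration not given here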
# [5] = calcein-AM signal in unstimulated myeloma cells – cell-based, calcein-AM fluorescence, 48 h, PK04 Diversity Set, profiling panel (AID 1166); details: RPMI8226 myeloma viability, higher = more signal;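 note: cells grown under basal conditions without added stimulus; test concentration not given here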
# [6] = JC-1 mitochondrial signal, unstimulated HepG2 cells – cell-based, JC-1 fluorescence, 24 h, 100 nL compound, profiling panel (AID 1167); details: HepG2 mitochondrial potential, higher = more signal; note: test concentration not given here
# [7] = JC-1 mitochondrial signal, unstimulated adipocytes – cell-based, JC-1 fluorescence, 3T3-L1 adipocytes, 24 h, 100 nL compound, profiling panel (AID 1168); details: JC-1 mitochondrial fluorescence, higher = more signal, called active from +8 up or from −8 down; note: test concentration not given here
# [8] = JC-1 mitochondrial signal, unstimulated myeloma cells – cell-based, JC-1 fluorescence, RPMI8226, 24 h, 100 nL compound, profiling panel (AID 1169); details: JC-1 mitochondrial potential fluorescence, higher = more signal; note: test concentration not given here
# [9] = JC-1 mitochondrial signal, unstimulated MM1S myeloma – cell-based, JC-1 fluorescence, 24 h, 100 nL compound, profiling panel (AID 1170); details: MM1S mitochondrial potential, higher = more signal; note: test concentration not given here
# [10] = resazurin metabolic signal in A549 cells – cell-based, resazurin fluorescence, 24 h, PK04 Diversity Set, profiling panel (AID 1171); details: A549 viability, higher = more signal, called active from +8 up or from −8 down; note: test concentration not given here
# [11] = resazurin metabolic signal in HepG2 cells – cell-based, resazurin fluorescence, 24 h, PK04 Diversity Set, profiling panel (AID 1172); details: HepG2 viability, higher = more signal; note: test concentration not given here
# [12] = budding yeast growth changes without added modifier – OD600, strain BY4716, 24 h, basal condition, primary screen (AID 1173); details: S. cerevisiae BY4716 growth, OD600, 24 h; higher = more signal, called active from +8 up or from −8 down
# [13] = viability profiling in MM1S myeloma cells – cell-based, resazurin fluorescence, basal, 24 h, PK04 Diversity Set, profiling panel (AID 1174); details: higher = more signal, called active from +8 up or from −8 down; note: test concentration not given here
# [14] = target: Dihydroorotate dehydrogenase (quinone), mitochondrial (Plasmodium falciparum (isolate 3D7)) (UniProt Q08210); assay: inhibition of P. falciparum DHODH – biochemical, C-terminal His tag, absorbance 600 nm, primary screen (AID 1175); details: PfDHODH enzyme, DCIP absorbance 600 nm; higher = more signal, called active from +8 up or from −8 down;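 note: recombinant parasite enzyme with a five histidine tag at its C terminus; test concentration not given here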
# [15] = inhibition of PAO1 biofilm formation – strain PAO1, LB-PBS medium, absorbance 600 nm, primary screen (AID 1176); note: test concentration not given here; details: P. aeruginosa PAO1 growth/biofilm, A600, 12 h; higher = more signal
# [16] = growth modulation of vineyard yeast isolate – strain RM11-1a, OD600, basal, 24 h, primary screen (AID 1177);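 note: cultures grown under basal conditions with no added stressor; test concentration not given here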; details: S. cerevisiae RM11-1a growth, OD600, 24 h; higher = more signal, called active from +8 up or from −8 down
# [17] = growth of efflux-deficient E. coli DRC39 – strain DRC39, OD650, 24 h, E. coli filamentation inducers, primary screen (AID 1178);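 note: growth measured as culture turbidity by optical density at 650 nm; test concentration not given here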; details: E. coli DRC39 acrAB, higher = more signal, called active from +8 up or from −8 down
# [18] = growth of efflux-deficient E. coli DRC39 – strain DRC39, OD650, 48 h, E. coli filamentation inducers, primary screen (AID 1179);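 note: screen aims at cell division blockers that make cells filament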; details: E. coli DRC39 delta-acrAB growth, higher = more signal, called active from +8 up or from −8 down
# [19] = viability profiling in RPMI8226 myeloma cells – cell-based, resazurin fluorescence, basal, 24 h, PK04 Diversity Set, profiling panel (AID 1180); details: higher = more signal;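 note: RPMI8826 multiple myeloma cell line at 5000 cells per well; test concentration not given here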
# [20] = target: E3 ubiquitin-protein ligase XIAP (Homo sapiens) (UniProt P98170); assay: small molecules binding XIAP protein – biophysical, small-molecule microarray, fluorescence 635 nm, primary screen (AID 1181); details: higher = more signal;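 note: score merges 667 nm emission and signal to noise over triplicate slides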
# Chain of E3 ubiquitin-protein ligase XIAP (Homo sapiens) (P98170 whole entry, looked up): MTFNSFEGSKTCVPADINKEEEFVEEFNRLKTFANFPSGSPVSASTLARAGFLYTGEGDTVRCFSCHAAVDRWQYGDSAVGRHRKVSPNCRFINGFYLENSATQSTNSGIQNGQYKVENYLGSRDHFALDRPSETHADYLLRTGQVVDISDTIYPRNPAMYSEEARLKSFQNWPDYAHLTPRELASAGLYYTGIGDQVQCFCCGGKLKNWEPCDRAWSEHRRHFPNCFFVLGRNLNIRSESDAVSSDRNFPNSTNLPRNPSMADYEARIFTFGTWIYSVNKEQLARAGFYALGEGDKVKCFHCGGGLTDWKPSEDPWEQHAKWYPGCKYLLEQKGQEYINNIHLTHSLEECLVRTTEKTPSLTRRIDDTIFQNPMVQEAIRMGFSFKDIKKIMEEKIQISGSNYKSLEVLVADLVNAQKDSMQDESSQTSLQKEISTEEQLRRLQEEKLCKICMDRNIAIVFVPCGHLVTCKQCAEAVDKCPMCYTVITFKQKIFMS
# Chain of Dihydroorotate dehydrogenase (quinone), mitochondrial (Plasmodium falciparum (isolate 3D7)) (Q08210 whole entry, looked up): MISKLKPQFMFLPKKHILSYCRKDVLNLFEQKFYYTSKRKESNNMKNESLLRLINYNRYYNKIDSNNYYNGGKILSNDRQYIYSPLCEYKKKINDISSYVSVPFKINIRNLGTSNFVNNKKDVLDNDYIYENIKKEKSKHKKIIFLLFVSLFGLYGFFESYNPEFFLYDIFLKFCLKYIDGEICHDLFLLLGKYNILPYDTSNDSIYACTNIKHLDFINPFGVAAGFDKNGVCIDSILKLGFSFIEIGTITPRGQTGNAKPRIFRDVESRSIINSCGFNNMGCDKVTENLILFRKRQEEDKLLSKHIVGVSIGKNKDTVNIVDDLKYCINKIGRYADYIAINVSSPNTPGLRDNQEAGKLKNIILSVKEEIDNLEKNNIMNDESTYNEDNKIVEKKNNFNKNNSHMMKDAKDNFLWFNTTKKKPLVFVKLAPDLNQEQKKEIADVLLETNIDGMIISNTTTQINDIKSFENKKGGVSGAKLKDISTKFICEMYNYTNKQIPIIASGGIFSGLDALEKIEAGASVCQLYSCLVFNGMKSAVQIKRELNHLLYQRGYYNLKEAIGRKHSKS
SMILES,z-score [1],z-score [2],z-score [3],z-score [4],z-score [5],z-score [6],z-score [7],z-score [8],z-score [9],z-score [10],z-score [11],z-score [12],z-score [13],composite z-score [14],z-score [15],z-score [16],z-score [17],z-score [18],z-score [19],composite z-score [20]
COc1ccc([Si](C)(C)[C@H]2[C@H](CCO)O[C@@]3(C(=O)N(Cc4ccccc4)c4ccc(N5CCOC5=O)cc43)[C@@H]2C)cc1,-0.119,-0.325,-2.09,-2.13,-3.4,-0.203,0.69 (inactive),-1.11,-1.68,-1.94 (inactive),-1.27,1.12 (inactive),-3.35 (inactive),0.0738 (inactive),2.41 (inactive),4.25 (inactive),0.895 (inactive),0.0981 (inactive),-2.64,-0.135
CO[C@H]1O[C@H](CO)[C@@H](OC(=O)CCc2ccccc2)[C@H](OC(=O)c2cc3ccccc3[nH]2)[C@H]1OC(=O)c1cc2ccccc2[nH]1,0.98,0.679,0.138,-2.82,-2.54,-2.04,1.36 (inactive),-0.502,-1.1,-2.84 (inactive),-1.4,-1.14 (inactive),-2.09 (inactive),-1.62 (inactive),1.38 (inactive),0.033 (inactive),0.367 (inactive),1.2 (inactive),-2.49,-0.156
C=CCC(OC(C)=O)[C@@H]1[C@@H](N(Cc2cc3ccccc3o2)C(=O)c2ccc(-c3ccccc3)cc2)c2cc(OCCCO)ccc2N1C(=O)Cc1ccc(OC)cc1 (stereo not given in full),0.315,0.443,1.04,0.0213,-0.226,1.23,-0.76 (inactive),0.738,0.239,0.0443 (inactive),-0.716,1.4 (inactive),-0.133 (inactive),0.0211 (inactive),0.0672 (inactive),0.708 (inactive),-0.384 (inactive),-0.541 (inactive),-0.209,-0.0414
COCCOC(=O)N1C(=O)[C@@]2(c3cc(C#CC4(O)CCCCCC4)ccc31)[C@H](c1ccc(OCCO)cc1)N1[C@H](c3ccccc3)[C@H](c3ccccc3)OC(=O)[C@H]1[C@@H]2C(=O)Nc1nc2ccccc2s1,0.0809,0.676,0.499,-2.09,-2.15,-3.31,1.1 (inactive),-1.07,-1.46,0.813 (inactive),1.39,1.46 (inactive),-0.773 (inactive),-1.19 (inactive),2.98 (inactive),2.43 (inactive),-0.0994 (inactive),-0.347 (inactive),-0.494,0.332
CCCCCN1CC=CC23O[C@@H]4C=CCOC(=O)[C@@H]4[C@H]2C(=O)N(CCO)[C@@H]3C1=O (stereo not given in full),-0.479,-0.609,0.0249,0.687,-0.285,-0.607,0.561 (inactive),0.174,-0.15,-0.0273 (inactive),0.815,0.201 (inactive),0.0974 (inactive),-0.693 (inactive),0.398 (inactive),-0.454 (inactive),-0.0666 (inactive),-0.193 (inactive),0.229,0.307
CN(C)C(=O)[C@]1(CCS(=O)(=O)c2ccccc2)N=C(c2ccc(OCCCO)cc2)O[C@@H]1c1ccccc1,-1.05,1.02,-0.416,-0.675,-0.76,1.34,-0.132 (inactive),-0.783,-1.24,-0.482 (inactive),1.4,-0.265 (inactive),-0.342 (inactive),0.524 (inactive),-0.484 (inactive),-0.315 (inactive),0.582 (inactive),-0.0986 (inactive),-0.155,0.0651
CCOC(=O)C1=CC[C@@H](c2ccccc2)N(S(=O)(=O)c2ccc(C)cc2)[C@H]1C=Cc1ccccc1,-0.959,-0.443,-0.599,-0.149,-1.44,2.91,-0.489 (inactive),0.0754,-1.42,2.28 (inactive),1.25,1.58 (inactive),-0.0664 (inactive),-0.382 (inactive),0.987 (inactive),0.65 (inactive),-0.923 (inactive),-0.706 (inactive),-1.42,-0.103
Cc1ccccc1C(O)C1C=CC2C(=O)N(c3ccccc3)C(=O)C2N1Nc1ccc([N+](=O)[O-])cc1 (stereo not given),-1.06,-0.127,-1.2,-0.127,-0.566,-1.04,-1.1 (inactive),-0.247,0.585,0.306 (inactive),-0.368,-0.14 (inactive),-0.327 (inactive),0.718 (inactive),1.29 (inactive),-0.0035 (inactive),-0.328 (inactive),-0.316 (inactive),-0.0045,0.167
Cc1nc2cc(Br)ccc2c(=O)n1Cc1cccc(O)c1,-0.508,-0.396,0.454,-0.301,0.244,-0.0434,1.62 (inactive),-0.536,-0.432,0.246 (inactive),0.674,-0.496 (inactive),-1.23 (inactive),0.0596 (inactive),1.38 (inactive),0.0164 (inactive),0.381 (inactive),0.776 (inactive),-0.505,0.0674
